Data as given in PubChem BioAssay (NCI).
This is part of a sample that, as a whole, favours compounds with a hit. Of some 83,000 tested, about 20% had one in any assay.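 Negative percent growth values reflect cell death: -40 means 40% of the cells present at the start died, and -100 means all died.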 Unmarked numbers belong to inactive results. Activity calls are given as the source filed them. The calls were made as follows: active = growth percent below 10; inactive = the rest.

How the values were obtained:
Experiment in all cases: NCI-60 one-dose screen, 48 h (100 = growth as untreated, 0 = no growth, -100 = all killed)
Details in all cases: 10 µM unless noted
[1] = tested on: HCT-15 colon
[2] = tested on: HT29 colon
[3] = tested on: SNB-75 CNS
[4] = tested on: SNB-19 CNS
[5] = tested on: U251 CNS
[6] = tested on: PC-3 prostate
[7] = tested on: SK-MEL-5 melanoma
[8] = tested on: UACC-62 melanoma
[9] = tested on: LOX IMVI melanoma
[10] = tested on: SK-MEL-28 melanoma
[11] = tested on: SK-MEL-2 melanoma
[12] = tested on: EKVX NSCLC
[13] = tested on: SN12C renal
[14] = tested on: UO-31 renal
[15] = tested on: TK-10 renal
[16] = tested on: ACHN renal
[17] = tested on: CAKI-1 renal
[18] = tested on: A498 renal
[19] = tested on: CCRF-CEM leukemia
[20] = tested on: MOLT-4 leukemia

Compound | growth [1] | growth [2] | growth [3] | growth [4] | growth [5] | growth [6] | growth [7] | growth [8] | growth [9] | growth [10] | growth [11] | growth [12] | growth [13] | growth [14] | growth [15] | growth [16] | growth [17] | growth [18] | growth [19] | growth [20]
COc1ccc(NC(=O)CSc2nnc(-c3ccc(-c4nc5ccc(Cl)cc5[nH]4)cc3)o2)cc1 | 41.9% | 47.8% | 5.21% (active) | -29.2% (active) | -58% (active) | -20.7% (active) | 7% (active) | -32.6% (active) | -33.3% (active) | -76% (active) | 39.4% | 23.3% | 6.13% (active) | 71.4% | 112% | 2.97% (active) | 8.1% (active) | 60.2% | 54.2% | 37.5%
COc1ccc(N=Nc2c(N)nn3c(-c4cc5ccccc5oc4=O)ccnc23)cc1 | 64.9% | 50.7% | 33.6% | 19.8% | 28.5% | 70.7% | 24% | 47.7% | 57.2% | 45.4% | 39.3% | 44.1% | 24.1% | 40.7% | 77.7% | 3.84% (active) | 53.8% | 138% | 96.3% | 104%
CCCCC[C@@H]1C/C=C(\C)[C@@H](O)C(C)(C)C(=O)[C@@H](C)/C=C(\C)[C@@H]2C[C@H](O)C[C@](O)(CC(=O)O1)O2 | 38.4% | 50.4% | 32.9% | 37.2% | 61.2% | 21.4% | -17.6% (active) | 55.8% | 50.9% | 76.3% | 9.84% (active) | 21.4% | 76.8% | 20.4% | 55.1% | 19.7% | 47.1% | 30% | 28.9% | 18.2%
COc1ccc(/C=C/c2nc3ccccc3c(=O)n2CC(=O)Nc2ccccc2)cc1 | 79.9% | 83.3% | -35% (active) | 29.1% | 16.3% | 84.7% | 71.6% | 78.6% | 26.9% | 79.1% | 81.2% | 63.1% | 8.23% (active) | -33% (active) | -9.9% (active) | -60% (active) | 35.1% | -43% (active) | 88.3% | 86.7%
CC(=O)c1c2c(c3ccc4c5ccccc5ccc4n13)C(=O)c1ccccc1C2=O | 81.6% | 107% | 93.8% | 65.4% | 82.9% | 77.5% | 63.7% | 87% | 64.5% | 101% | 93.3% | 77% | 89.9% | 59.3% | 118% | 75.6% | 85.6% | 189% | 99.9% | 90.6%
CC1=C(C(=O)Nc2ccccc2)C(c2ccc3ccccc3c2)n2c(nc3ccccc32)N1 (stereo not given) | 40.5% | 69% | -11.1% (active) | 79.4% | 28.6% | 21.7% | 87.3% | 75% | 9.5% (active) | 63.2% | 106% | 85% | 14.4% | 75% | 116% | 52.7% | 60.9% | 134% | 11.1% | 12.7%
COC(=O)c1cccc(Oc2ccc(NC(=O)Nc3cc(C(F)(F)F)ccc3F)cc2)c1 | 62% | 62.9% | -34.1% (active) | 10.7% | 40.4% | 69.9% | 94.5% | 69.6% | 79.5% | 88.7% | 73.1% | 60.9% | 75.7% | 73.9% | 88.5% | 56.4% | 62.4% | 94.9% | 65% | 64.7%
CC(C)(C)OC(=O)N1CCC2(CC1)Oc1ccccc1[C@H]1CC(c3ccc(Br)cc3)=NN12 | 59.1% | 96.7% | 72.8% | 78% | 82.8% | 66.6% | 76.2% | 41.3% | 54.2% | 113% | 71.9% | 56.6% | 71.2% | 43% | 131% | 60% | 41.1% | 98.7% | 58.2% | 47%
O=C(COc1ccc(/C=C2/C(=O)Nc3ccc(Cl)cc32)cc1)Nc1ccc(Br)cc1 | -23% (active) | -51.3% (active) | -57% (active) | 5.08% (active) | -88.4% (active) | -38.9% (active) | -14.8% (active) | 0.1% (active) | -89.4% (active) | -26.7% (active) | 16.3% | -27.8% (active) | -80.6% (active) | -73.7% (active) | -65.4% (active) | -82.9% (active) | -73% (active) | -51% (active) | -23.9% (active) | -46.5% (active)
N#Cc1ccc(C(=O)NNC(=O)CSc2nc3sc4c(c3c(=O)n2-c2ccc(Cl)cc2)CCCC4)cc1 | 51.2% | 56% | 86.7% | 51.5% | 15.9% | 67% | 38.5% | 4.59% (active) | 39.7% | 27.8% | 94.2% | 54.3% | 41.7% | 42.7% | 115% | 71.2% | 53.1% | 89.2% | 48.9% | 46.3%
O=C(Cc1c(-c2cccc([N+](=O)[O-])c2)n(-c2ncnc3c2c(-c2ccccc2)c(-c2ccccc2)n3Cc2ccccc2)[nH]c1=O)c1ccc(Cl)c(Cl)c1 | 62.3% | 37% | 46.1% | 25.9% | 26.4% | 30.7% | -10.2% (active) | 14% | 15.7% | 46.3% | 1.5% (active) | 11.1% | 38.5% | 39.8% | 59% | 40.4% | 21.1% | 70.3% | 51.3% | 41.9%
CCOC(=O)/C(F)=C/C1CC1CCc1ccc(OCC)cc1 (stereo not given) | 70.6% | 58.5% | 81.3% | 95.4% | 104% | 85.2% | 63.7% | 87.5% | 97.9% | 110% | 102% | 47.7% | 44.9% | 73.8% | 98.2% | 75.1% | 86.1% | 102% | 106% | 98.4%
CN(C)CCCNC(=S)Nc1ccc(/C=C/c2ccc(Cl)cc2)cc1 | -93.8% (active) | -51.4% (active) | 8.9% (active) | -35.2% (active) | -2.11% (active) | -35.3% (active) | -98.6% (active) | -82.3% (active) | -64.5% (active) | -97.6% (active) | -85.4% (active) | -35.1% (active) | -100% (active) | -95.8% (active) | -87.9% (active) | -97.6% (active) | -77.3% (active) | -47.7% (active) | -16.9% (active) | 0.54% (active)
O=C(Cn1c(-c2ccccc2)nc2ccccc21)N=Nc1c(O)[nH]c2ccc(Cl)cc12 | 7.61% (active) | 2.44% (active) | -49.5% (active) | -4.56% (active) | 13.4% | 21.7% | 10.7% | -2.77% (active) | 8.05% (active) | -51% (active) | 17.6% | 9.78% (active) | 5.72% (active) | 1.39% (active) | 28.5% | -47.3% (active) | 13% | -5.31% (active) | 31.8% | 27.4%
